From the supplement of paper PMC6089552
Hit rate of the full screen: of about 3,200 compounds, about 300 (9.4%) showed activity. Many of the other results were omitted from the sample, so actives are more common in it than they were.

Tested on: A673/TR/shEF
Test: cell viability (LOESS-normalised, relative to median of negative controls) (log2 ratio); higher = more viable cells (less compound effect), active = hit call of the paper (over 3 MAD below the median)
Details: treatment time: 72 h
In short: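 A673/TR/shEF Ewing sarcoma cells (1,500 per well, 384-well plates) were grown with or without doxycycline to induce EWS-FLI1 shRNA knockdown, starting 24 h before compounds. Library compounds at two or more concentrations, with DMSO controls, were added for three days. Cell viability was read by CellTiter-Glo luminescence on an Envision reader, then LOESS-corrected per plate, divided by the median of negative controls and log2-transformed. Hits were wells at least three median absolute deviations from the median of all screened wells.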

[1] = 0.25 µM, library screen: screen2, EWS-FLI1 expression: high (no doxycycline)
[2] = 0.25 µM, library screen: screen2, EWS-FLI1 expression: low (doxycycline-induced shRNA knockdown)
[3] = 2.5 µM, library screen: screen2, EWS-FLI1 expression: high (no doxycycline)
[4] = 2.5 µM, library screen: screen2, EWS-FLI1 expression: low (doxycycline-induced shRNA knockdown)
[5] = 0.25 µM, library screen: screen1, EWS-FLI1 expression: high (no doxycycline)
[6] = 0.25 µM, library screen: screen1, EWS-FLI1 expression: low (doxycycline-induced shRNA knockdown)
[7] = 2.5 µM, library screen: screen1, EWS-FLI1 expression: high (no doxycycline)
[8] = 2.5 µM, library screen: screen1, EWS-FLI1 expression: low (doxycycline-induced shRNA knockdown)
[9] = 0.025 µM, library screen: screen2, EWS-FLI1 expression: high (no doxycycline)
[10] = 0.025 µM, library screen: screen2, EWS-FLI1 expression: low (doxycycline-induced shRNA knockdown)
[11] = 25 µM, library screen: screen2, EWS-FLI1 expression: high (no doxycycline)
[12] = 25 µM, library screen: screen2, EWS-FLI1 expression: low (doxycycline-induced shRNA knockdown)

Measured: cell viability (log2)

CC(C)NC(C)Cc1ccc(I)cc1 (stereo not given)
inactive: [1] 0.0787 | [2] 0.0338 | [3] 0.129 | [4] 0.0526

CCN1C[C@]2(COC)[C@H](O)C[C@H](OC)[C@]34C1[C@H]([C@H](OC)[C@H]23)[C@]1(OC(C)=O)[C@H]2[C@@H](OC(=O)c3ccccc3)[C@](O)(C[C@H]24)[C@@H](OC)[C@@H]1O
inactive: [5] 0.162 | [6] 0.0997 | [7] 0.181 | [8] 0.202

CCC(=O)C(CC(C)N1CCOCC1)(c1ccccc1)c1ccccc1 (stereo not given)
inactive: [5] 0.0298 | [6] 0.011 | [7] 0.0537 | [8] -0.074

CC[C@@H](C(=O)[C@@H](C)[C@@H](O)[C@H](C)[C@@H]1O[C@@H]([C@@H](CC)C(=O)O)CC[C@@H]1C)[C@H]1OC2(C=C[C@@H](O)[C@]3(CC[C@@](C)([C@H]4CC[C@](O)(CC)[C@H](C)O4)O3)O2)[C@H](C)C[C@@H]1C (stereo not given in full)
active: [5] -0.101 | [7] -0.582
inactive: [6] 0.0935 | [8] -0.123

O=C(O)CF
inactive: [5] -0.0204 | [6] -0.0324 | [7] 0.103 | [8] 0.0882

COc1cc(CC(C)N)c(OC)cc1I (stereo not given)
inactive: [1] 0.14 | [2] 0.0726 | [3] 0.151 | [4] 0.083

O=C[C@H](Cl)[C@@H](O)[C@H](O)[C@H](O)CO
inactive: [1] 0.14 | [2] 0.0253 | [3] 0.0931 | [4] 0.107

NCC#Cc1ccccc1
inactive: [1] 0.139 | [2] -0.0046 | [3] 0.0226 | [4] 0.0206

c1ccc2c(c1)[I+]c1ccccc1-2
active: [1] -1.37 | [2] -0.118 | [3] -1.4 | [4] -0.388

O=C1c2ccccc2C(=O)c2ccccc21
inactive: [5] 0.0481 | [6] 0.0868 | [7] 0.203 | [8] 0.0785

COc1cc2c3cc1Oc1cc(ccc1O)C[C@H]1c4c(cc(OC)c(O)c4Oc4ccc(cc4)C[C@@H]3N(C)CC2)CCN1C
inactive: [5] 0.0853 | [6] 0.0939 | [7] 0.083 | [8] 0.276

CC1=C2[C@H]3OC(=O)[C@@H](C)[C@@H]3CC[C@@]2(C)C=CC1=O
inactive: [5] 0.0669 | [6] -0.0349 | [7] 0.0906 | [8] 0.0161

CCN(CC)C(=O)N[C@H]1C=C2c3cccc4[nH]cc(c34)C[C@H]2N(C)C1
inactive: [1] 0.144 | [2] 0.146 | [3] 0.172 | [4] 0.138

C=C(C)[C@@H]1C2OC(=O)C1[C@]1(O)CC3O[C@]34C(=O)O[C@H]2[C@]14C.CC(C)(O)[C@@H]1C2OC(=O)C1[C@]1(O)C[C@H]3O[C@]34C(=O)O[C@H]2[C@]14C (stereo not given in full)
inactive: [1] 0.0987 | [2] 0.0228 | [3] 0.079 | [4] 0.0567

O=C(O)C1C2CCC(O2)C1C(=O)O (stereo not given)
inactive: 0.025 µM, library screen: screen1, EWS-FLI1 expression: high (no doxycycline) 0.136 | 0.025 µM, library screen: screen1, EWS-FLI1 expression: low (doxycycline-induced shRNA knockdown) 0.0328 | [5] 0.0769 | [6] 0.0235 | [1] 0.267 | [2] 0.0812 | [3] 0.105 | [4] -0.0306
active: [7] -0.431 | [8] -2.19 | 25 µM, library screen: screen1, EWS-FLI1 expression: high (no doxycycline) -0.369 | 25 µM, library screen: screen1, EWS-FLI1 expression: low (doxycycline-induced shRNA knockdown) -2.13

O=C(O)[C@@H]1CCN1
inactive: [1] 0.101 | [2] 0.092 | [3] 0.0671 | [4] 0.0609

COc1ccc(CN2CCN(Cc3cccc(F)c3)CC2)cc1
inactive: [5] 0.0679 | [6] 0.104 | [7] 0.124 | [8] 0.0696

Nc1ncnc2c1ncn2[C@@H]1O[C@@H]2COP(O)(=S)O[C@H]2[C@H]1O (stereo not given in full)
inactive: [1] 0.205 | [2] 0.149 | [3] 0.079 | [4] 0.148

CSc1nc(NC(C)C)nc(NC(C)C)n1
inactive: [5] 0.0904 | [6] -0.0688 | [7] 0.0234 | [8] 0.0938

CNC(=O)O/N=C(\C)SC
inactive: [5] 0.0466 | [6] 0.0661 | [7] 0.0904 | [8] 0.143

O=C1C=C2C(=CCOC2O)O1 (stereo not given)
active: [5] -0.259 | [7] -2.95 | [8] -0.992
inactive: [6] 0.05

C=CCN1CC[C@@]2(C)c3cc(O)ccc3CC1[C@@H]2C
inactive: [1] 0.194 | [2] 0.135 | [3] 0.028 | [4] 0.047

N#C[C@H](O[C@@H]1O[C@H](CO[C@@H]2O[C@H](CO)[C@@H](O)[C@H](O)[C@H]2O)[C@@H](O)[C@H](O)[C@H]1O)c1ccccc1
inactive: [9] 0.166 | [10] 0.0523 | [5] 0.122 | [6] -0.00438 | [1] 0.174 | [2] 0.00657 | [7] 0.113 | [8] 0.0319 | [3] 0.1 | [4] 0.0264 | [11] 0.202 | [12] 0.0554

CC(=O)[C@H]1CC[C@H]2[C@@H]3CC[C@H]4C[C@H](O)CC[C@]4(C)[C@H]3CC[C@]12C
inactive: [1] 0.267 | [2] 0.093 | [3] 0.266 | [4] 0.165

CC(=O)[C@H]1CC[C@H]2[C@@H]3CC[C@H]4C[C@H](O)CC[C@]4(C)[C@H]3C(=O)C[C@]12C
active: [3] -2.77 | [4] -0.524
inactive: [1] 0.0616 | [2] 0.101

CC(=O)[C@H]1CC[C@H]2[C@@H]3CC[C@H]4C[C@@H](O)CC[C@]4(C)[C@H]3CC[C@]12C
inactive: [5] 0.0984 | [6] 0.068 | [7] 0.0674 | [8] 0.135

CNC(=O)Oc1cccc2c1OC(C)(C)C2
inactive: [5] 0.0513 | [6] 0.0685 | [7] 0.07 | [8] 0.106

ClC1=C(Cl)[C@]2(Cl)[C@@H]3[C@@H]4C[C@@H]([C@H]5O[C@@H]45)[C@@H]3[C@@]1(Cl)C2(Cl)Cl
inactive: [5] 0.163 | [6] 0.0877 | [7] 0.115 | [8] 0.192

CC(=O)OC1CCC23C(=O)OC45CCC(C6=CC(=O)OC6)C4(C)CCC2C5CCC3(O)C1 (stereo not given)
active: [7] -1.11 | [8] -1.12
inactive: [5] -0.0349 | [6] -0.171

C[C@]12CC[C@H]3[C@@H](CC[C@]4(O)C[C@@H](O)CC[C@]34C=O)[C@@]1(O)CC[C@@H]2C1=CC(=O)OC1
active: [7] -1.21 | [8] -1.3
inactive: [5] 0.0251 | [6] -0.17

CC(=O)O[C@H]1CC[C@@]2(C)C(=CCC3C2CC[C@]2(C)C(=O)CCC32)C1 (stereo not given in full)
inactive: [5] 0.0955 | [6] 0.0874 | [7] 0.042 | [8] 0.106

CC(=O)O[C@H]1CC[C@]2(C=O)C3CC[C@]4(C)[C@@H](C5=CC(=O)OC5)CC[C@]4(O)C3CC[C@]2(O)C1 (stereo not given in full)
active: [7] -1.12 | [8] -1.15
inactive: [5] 0.0163 | [6] -0.145

NCCC(O)C(=O)NC1CC(N)C(OC2OC(CN)C(O)C(O)C2N)C(OC2OC(CO)C(O)C2O)C1O (stereo not given)
inactive: [5] 0.0254 | [6] -0.0377 | [7] 0.12 | [8] -0.0236

CCN1C[C@]2(C)CC[C@H](O)[C@]34C1[C@H](C[C@H]23)[C@@]1(O)C[C@H](OC)[C@H]2C[C@@H]4[C@@H]1[C@H]2O
inactive: [1] 0.0509 | [2] 0.0197 | [3] 0.0295 | [4] 0.0503

COC(=O)COc1ccc(Cl)cc1Cl
inactive: [5] 0.022 | [6] -0.0423 | [7] 0.11 | [8] 0.0409

COc1cccc(CN2CCN(Cc3cccc(F)c3)CC2)c1
inactive: [5] 0.0335 | [6] 0.131 | [7] 0.0329 | [8] 0.0279

C[C@@H]1CC[C@@]2(NC1)O[C@H]1C[C@H]3[C@@H]4CC=C5C[C@@H](O)CC[C@]5(C)[C@H]4CC[C@]3(C)[C@H]1[C@@H]2C
inactive: [9] 0.0804 | [10] 0.071 | [5] 0.101 | [6] 0.14 | [1] 0.194 | [2] 0.0802 | [7] 0.13 | [8] 0.0856 | [3] 0.106 | [4] 0.133 | [11] 0.0875 | [12] 0.0211

CC(O)C(C)OC(=O)[C@@H]1C[C@@H]2c3cccc4c3c(cn4C(C)C)C[C@H]2N(C)C1 (stereo not given in full)
inactive: [1] 0.174 | [2] 0.171 | [3] 0.12 | [4] 0.112

NCCc1cccc(O)c1
inactive: [5] 0.0584 | [6] 0.0834 | [7] 0.0622 | [8] 0.0348

CN1CC[C@@]2(C)c3cc(O)ccc3N(C)C12 (stereo not given in full)
inactive: [1] 0.117 | [2] 0.0622 | [3] 0.072 | [4] 0.0674

CNNC
inactive: [9] 0.186 | [10] 0.0401 | [5] 0.136 | [6] 0.152 | [1] 0.206 | [2] 0.035 | [7] 0.115 | [8] 0.131 | [3] 0.112 | [4] 0.0817 | [11] 0.239 | [12] 0.143

Nc1ncnc2c1ncn2[C@@H]1O[C@H](COP(=O)(O)CP(=O)(O)OP(=O)([O-])[O-])[C@H](O)C1O.[Li+].[Li+] (stereo not given in full)
inactive: [1] 0.132 | [2] 0.0925 | [3] 0.106 | [4] 0.143
